This is one part of a sample in which hits are shown more often than they occur.
Giardia FBPA inh: qHTS Assay for Inhibitors of Fructose-1,6-bisphosphate Aldolase from Giardia Lamblia | A8B2U2 | purified Giardia FBPA | Potency, µM (series often up to 59.6 µM), without a hit: at the highest dose activity, negative = inhibition, hits mostly inhibitors | hit rate 0.71% among 290,000 | AID 2451, 2010; further: potency means the concentration at half of the fitted maximal effect; on the % scale 0 is the no-effect control and ±100 the full control effect; nearly all actives have a fitted effect of over 55% in size
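Giardia FBPA (40 nM reagent) was preincubated 10 min at RT with compound (up to 57.5 uM final), then substrate plus GAPDH/TPI/NAD/arsenate coupling system with diaphorase/resazurin was added; resorufin fluorescence (525/598 nm) was read after 20 min.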
Shiga inhibitor: A qHTS for Small Molecule Inhibitors of Shiga Toxin | Vero cells, Shiga toxin protein synthesis inhibition reporter | inhibition, % at 38.7 µM | hit rate 9.2% among 290,000 | AID 2315, 2010; in the data active means inhibition mostly above about 28%, no sharp cut-off; inactive means mostly below about 43%; further: 0% is about no effect
LmPK inh: qHTS Assay for Inhibitors of Leishmania Mexicana Pyruvate Kinase (LmPK). purified LmPK, Kinase-Glo ATP luminescence, 1 h. Potency, µM (highest dose often 57.5 µM), for inactives: at the top dose activity change, negative = inhibition, most hits filed as inhibitors. hit rate 0.37% among 290,000. AID 1721, 2009; further: potency means the concentration at half of the fitted maximal effect; on the % scale 0 is the no-effect control and ±100 the full control effect
Target sequence (Q27686 whole entry, looked up): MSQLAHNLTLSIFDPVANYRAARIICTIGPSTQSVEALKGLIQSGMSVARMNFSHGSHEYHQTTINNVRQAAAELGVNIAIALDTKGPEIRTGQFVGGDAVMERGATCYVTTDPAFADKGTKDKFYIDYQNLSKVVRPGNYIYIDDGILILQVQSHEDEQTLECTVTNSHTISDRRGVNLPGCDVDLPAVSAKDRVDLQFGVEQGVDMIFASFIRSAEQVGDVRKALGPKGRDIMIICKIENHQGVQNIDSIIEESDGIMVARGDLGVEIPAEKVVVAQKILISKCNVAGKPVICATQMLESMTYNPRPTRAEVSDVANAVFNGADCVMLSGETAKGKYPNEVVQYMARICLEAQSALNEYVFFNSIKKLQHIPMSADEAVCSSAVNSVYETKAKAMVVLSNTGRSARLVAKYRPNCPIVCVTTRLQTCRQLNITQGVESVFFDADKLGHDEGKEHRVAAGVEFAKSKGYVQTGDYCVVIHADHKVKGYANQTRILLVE
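ATP generated from ADP (0.1 mM) and PEP (0.5 mM) by 0.1 nM LmPK over 1 h at room temperature (pH 7.2 imidazole buffer) was detected by coupled luciferase luminescence. Values were normalized to uninhibited and no-enzyme wells.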
TbPYK inhibitor: qHTS of Trypanosoma Brucei Inhibitors; Potency, µM (titrated, usually from 76.8 µM), without a hit: top-dose activity, negative = inhibition, actives largely listed as inhibitors; TbPYK enzyme, Kinase-Glo Plus ATP luminescence, 45 min; hit rate 0.12% among 410,000; AID 624173, 2012; further: potency means the concentration at half of the fitted maximal effect; on the % scale 0 is the no-effect control and ±100 the full control effect; nearly all actives have a fitted effect of over 50% in size
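Glycolytic pyruvate kinase of T. brucei was incubated with substrate, test compound and 130 uM ADP for 45 minutes at room temperature. Luminescent Kinase-Glo Plus signal was measured after 10 minutes.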
CHX counter: Cycloheximide Counterscreen for Small Molecule Inhibitors of Shiga Toxin; cell reporter, cycloheximide protein synthesis inhibition counterscreen; hit rate 12% among 300,000; AID 2314, 2010; max response, %; in the data active means max response mostly above about 13%, no sharp cut-off; inactive means mostly below about 14%; further: read at 38.3 µM for the half of the compounds with a filed dose; 0% is about no effect
RE007 growth inh: qHTS Assay for Inhibitors of the HIV-1 protein Vpr. S. pombe RE007 Vpr strain, BacTiter-Glo ATP luminescence, 24 h. Potency, µM (titrated, usually from 92.2 µM), without a hit: at the highest dose activity change, negative = less growth, usual class: inhibitors. hit rate 0.21% among 360,000; active means well fitted falling curve with a large enough effect; inconclusive means small, poorly fitted or top-dose-only effect; inactive means no such curve, though single readings can be large or run the other way; further: potency means the concentration at half of the fitted maximal effect; on the % scale 0 is the no-effect control and ±100 the full control effect; nearly all actives have a fitted effect of over 50% in size
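Fission yeast RE007 carrying one integrated HIV-1 vpr copy, seeded at OD 0.01 in PMG+AL medium with 23 nL pinned compound. Grown 24 h at 30 degrees; viability read by BacTiter-Glo luminescence after 5 min.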
The depositor's hits bear a star; ? = inconclusive; · = no result given; [ ] = another dose, or the depositor's remark. Unless noted, the call rests on the fitted dose curve; in most records, active means well fitted curve in the direction sought with a large enough effect; inconclusive means small, poorly fitted or top-dose-only effect, or another doubt; inactive means no such curve, though single readings can be large; an effect the other way counts as inactive or inconclusive.

SMILES	Giardia FBPA inh	Shiga inhibitor	LmPK inh	TbPYK inhibitor	CHX counter	RE007 growth inh
Fc1ccc(N/N=C/c2ccncc2)c(F)c1	6.3%	50.0*	-15.7%	-9.4%	39.9*	119.1%
O=C(N/N=C/c1ccc(N2CCOCC2)cc1)C1CC1	3.0%	45.2*	-0.8%	0.9%	15.3	-7.7%
CC(C)c1onc(C(=O)N(C)C2CCCCC2)c1[N+](=O)[O-]	-0.3%	23.0	-1.7%	-2.5%	25.7*	4.5%
CCOCCCNC(=O)c1cnc2sc(N3CCCCC3)nn2c1=O	·	·	·	2.2%	·	·
CCCCOc1ccc(C(=O)N2CCCCC2CCN2CCOCC2)cc1 (centres undefined)	·	·	·	-1.9%	·	·
Nc1c(C(=O)N/N=C/c2cccnc2)cnn1-c1ccccc1	-2.1%	50.7*	-2.6%	-1.6%	46.7*	6.5%
O=[N+]([O-])c1ccc(Cl)c(NC(=S)N2CCCC2)c1	?	49.7*	2.5%	-1.1%	32.6*	-10.3%
FC(F)(F)c1cnc2c(c1)Nc1ccccc1S2	1.1%	44.4	5.2%	1.2%	12.6*	-16.1%
Cc1cc(N)n2nc(C)c(-c3ccccc3)c2n1	-4.2%	20.6	2.9%	-3.1%	13.0*	-7.2%
CCCCCCCCCC(=O)NNC(=O)c1c(O)c2ccccc2n(CC)c1=O	13.5%	-11.6	1.4%	5.7%	-2.9	18.3%
CCOc1ccc2nc(NC(=O)c3cc(=O)c4cc(C)cc(C)c4o3)sc2c1	·	·	·	0.4%	·	·
C(=NOCc1ccccc1)c1ccccn1	·	·	·	-5.5%	·	-25.6%
O=C(c1ccco1)N1CCCN(Cc2nc(-c3ccc4c(c3)OCO4)no2)CC1	-2.4%	17.3	3.2%	-11.4%	6.7	-12.6%
COc1ccc(-c2nc3cnc(Nc4cccc(OC)c4)nc3n(C[C@H]3CCCO3)c2=O)cc1	-14.1%	·	·	·	·	·
O=C(/C=C/c1ccccc1)NCCC1=CCCCC1	2.2%	39.5*	0.7%	-5.9%	38.3*	·
COc1cccc(NC(=O)N2CCN(c3cccc(C)c3C)CC2)c1	-5.3%	66.2*	-1.0%	-6.0%	38.1*	28.6%
O=c1c2cc(N3CCOCC3)ccc2[nH]c(=S)n1CC1CCCO1 (centres undefined)	?	54.3*	-15.1%	-8.5%	10.0	-5.2%
Cc1ccc(-c2ccc(SCC(=O)Nc3ccc4c(c3)OCCO4)nn2)cc1	-4.7%	21.6*	1.2%	-3.2%	28.4*	7.5%
CN(C)S(=O)(=O)Oc1ccsc1C(=O)Nc1cccc(Cl)c1	10.1%	15.9	0.5%	-4.2%	1.6	-23.0%
Cc1cccc(Cn2c(SCc3ccc(C(=O)NCc4ccccc4)cc3)nc3cccnc32)c1	·	·	·	3.3%	·	·
CCOc1ccc(/C=C/C2=NNC(=O)CC2)cc1	0.9%	53.0*	?	-10.8%	23.4*	-6.0%
CCOC(=O)c1c(C)[nH]c(C(=O)Nc2ccc(C)c(Cl)c2)c1C	2.0%	103.0*	0.9%	·	34.7*	·
COc1ccc(NC(=O)C(NC(=O)c2ccc(=O)[nH]c2)c2ccccc2)cc1 (centres undefined)	2.0%	-6.9	-1.7%	-18.3%	11.7	-16.2%
O=C(COc1ccccc1)n1nc(-c2ccc(Cl)cc2)nc1NCc1ccco1	0.6%	26.2*	-7.0%	·	48.3*	6.7%[3.69 µM]
Cc1cc(NC(=O)c2ccccc2)no1	-3.7%	73.0*	0.5%	0.5%	50.7*	14.3%
O=C1CN(C(=O)CSc2nc(-c3ccccc3)cs2)c2ccccc2N1	2.5%	8.2	-2.9%	4.9%	-1.4	2.7%
O=S(=O)(c1ccccc1)N1CCC2(CCN(c3cccc(-c4ccccc4)c3)CC2)CC1	0.5%	·	·	0.0%	·	·
CC(C)Oc1ccc(C(=O)CCN2CCCCC2)cc1	-7.1%	4.1	4.1%	-17.0%	-2.3	39.8µM*

Source: PubChem
